In publication PMC10726135, “HNF4α isoforms regulate the circadian balance between carbohydrate and lipid metabolism in the liver”:
The full ranking holds about 18,000 sequences; the median of “log2 normalized intensity” is about 0.36, and the highest 2% start at about 7.3. What follows is part of a selection rich in the highest values, with near analogues and random picks from the rest.

target: T1, HNF4alpha8 (COS-7 nuclear extract) (Homo sapiens, UniProt P41235-5 1-452); assay: protein-binding microarray; COS-7 nuclear extract on double-stranded Agilent 4x180k PBM; binding buffer, salt, pH and temperature not given in the material; high values mean tight binding; conditions: chain copies: 2; label: 3' end of strand 1 on the slide; dsDNA, one strand shown
T1 sequence: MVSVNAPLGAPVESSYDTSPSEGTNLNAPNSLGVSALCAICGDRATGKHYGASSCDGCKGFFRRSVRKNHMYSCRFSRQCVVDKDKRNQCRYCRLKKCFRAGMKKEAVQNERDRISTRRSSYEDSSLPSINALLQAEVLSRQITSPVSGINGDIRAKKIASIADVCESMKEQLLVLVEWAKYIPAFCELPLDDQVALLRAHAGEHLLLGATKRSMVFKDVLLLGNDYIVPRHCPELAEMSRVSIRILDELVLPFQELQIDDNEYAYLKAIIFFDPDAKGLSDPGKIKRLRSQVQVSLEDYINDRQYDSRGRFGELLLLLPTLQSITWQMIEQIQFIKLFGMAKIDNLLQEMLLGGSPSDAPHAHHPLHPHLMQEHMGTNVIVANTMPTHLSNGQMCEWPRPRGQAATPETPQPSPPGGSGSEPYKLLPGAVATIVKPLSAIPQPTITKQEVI
Summary of the method: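 The binding signal is Agilent software's gProcessedSignal after background correction and normalization. Arrays were a custom Agilent SurePrint G3 4x180k design of double-stranded ~60-nt oligonucleotides with ~44,000 test sequences in quadruplicate, probed with nuclear extracts of COS-7 cells transiently expressing a human HNF4α isoform. Scans were made at 2-µm resolution on an Agilent G2565CA scanner.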

Going from “GCCTCCATTAATTAACCTTTGAGCTGGGTGGCCTAGGGAGATTAGAGTATCGGTCGA” to “TGGACTGTTCAAGACCAAAGGTCATGGCAAGCCTAGGGAGATTAGAGTATCGGTCGA”, the binding signal rises from 5.22 log2 normalized intensity to 5.58 log2 normalized intensity.

First: TAAGTGTGGGTTTAAGTAAGCCCCCTTCCCGCCTAGGGAGATTAGAGTATCGGTCGA
Second: AGCTGACCCCAAAACCCCCAAAGGTGAGTAGCCTAGGGAGATTAGAGTATCGGTCGA
The binding signal of the first is higher: 4.85 log2 normalized intensity for the first, 4.29 log2 normalized intensity for the second.

First: GCCACCCTCTGGCCACCAGTTATTCATGTCGCCTAGGGAGATTAGAGTATCGGTCGA
Second: ATGCCCCATGGTAAGAACTACAGTTGACCTGCCTAGGGAGATTAGAGTATCGGTCGA
The binding signal of the first is lower: 0.887 log2 normalized intensity for the first, 4.71 log2 normalized intensity for the second.

First: CAGTTGACCTTTGAACACCACAAGTTTGAAGCCTAGGGAGATTAGAGTATCGGTCGA
Second: GACCTTTGAACACCACAAGTTTGAACTGCAGCCTAGGGAGATTAGAGTATCGGTCGA
The binding signal of the first is higher: 6.74 log2 normalized intensity for the first, 5.65 log2 normalized intensity for the second.

Going from “TAGGTATGCCCCATGGTAAGAACTACAGTTGCCTAGGGAGATTAGAGTATCGGTCGA” to “CCATGGTAAGAACTACAGTTGACCTTTGAAGCCTAGGGAGATTAGAGTATCGGTCGA”, the binding signal rises from 1.21 log2 normalized intensity to 8.15 log2 normalized intensity.

Compared with “AACTACAGTTGACCTTTGAACACCACAAGTGCCTAGGGAGATTAGAGTATCGGTCGA”, “TTTTCCTTTGTTGGTTTTGCCCGAGGTCTGGCCTAGGGAGATTAGAGTATCGGTCGA” is lower in binding signal: 8.13 log2 normalized intensity for the first, 1.89 log2 normalized intensity for the second.

First: GTGGAATTTGTGCTTATTTCCCATCAAGGAGCCTAGGGAGATTAGAGTATCGGTCGA
Second: ATAGCGCCCACACTGCCCATCCCCACTGAAGCCTAGGGAGATTAGAGTATCGGTCGA
The binding signal of the first is lower: 0.292 log2 normalized intensity for the first, 3.12 log2 normalized intensity for the second.

Going from “AGCTGCCCTTTGCACATGCCCCTCCCAGGGGCCTAGGGAGATTAGAGTATCGGTCGA” to “AATGCACTGGTGACTTTAAGTTGACTCCAAGCCTAGGGAGATTAGAGTATCGGTCGA”, the binding signal falls from 2.81 log2 normalized intensity to -0.366 log2 normalized intensity.

First: TCACCAGGATGGGCCATGACCTTTACCCCCGCCTAGGGAGATTAGAGTATCGGTCGA
Second: GGGCCATGACCTTTACCCCCATTTGGTAATGCCTAGGGAGATTAGAGTATCGGTCGA
The binding signal of the first is higher: 10 log2 normalized intensity for the first, 7.13 log2 normalized intensity for the second.

Compared with “ATGACCTTTACCCCCATTTGGTAATGGGCCGCCTAGGGAGATTAGAGTATCGGTCGA”, “AGGATGGGCCATGACCTTTACCCCCATTTGGCCTAGGGAGATTAGAGTATCGGTCGA” is higher in binding signal: 5.46 log2 normalized intensity for the first, 8.39 log2 normalized intensity for the second.

First: CACTATCACCAGGATGGGCCATGACCTTTAGCCTAGGGAGATTAGAGTATCGGTCGA
Second: AACGGCCCAGGGTTAGAGGATGACCTTCCCGCCTAGGGAGATTAGAGTATCGGTCGA
The binding signal of the first is higher: 4.97 log2 normalized intensity for the first, 3.71 log2 normalized intensity for the second.

Going from “CCTCCAGCTCTTTTGAACCCAAGGCCAAACGCCTAGGGAGATTAGAGTATCGGTCGA” to “ATAAATAAAGCCCTGGGGTAATAAAAGTGTGCCTAGGGAGATTAGAGTATCGGTCGA”, the binding signal falls from 2.07 log2 normalized intensity to -0.134 log2 normalized intensity.
